Assay outcomes deposited in PubChem BioAssay by National Center for Advancing Translational Sciences (NCATS).
Most compounds without a hit are left out; they make up all but 7.3% or so of the library.
SMN2 splice enh – increases expression of the SMN2 splice variant; HEK293 SMN2-luciferase splicing reporter, luminescence, 30-36 h; Potency, µM (titrated, usually from 46.1 µM), without a hit: at the top dose activity change, positive = activation, actives largely listed as activators; 210,000 compounds, 2.8% hits; AID 1458; also: % of control where 0% means no effect; nearly all actives have a fitted effect of over 55% in size
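HEK293 cells carry an SMN2 […]–luciferase reporter in which exon 7 inclusion puts luciferase in frame. Cells were plated 10-12 h before compound addition, then incubated 30-36 h at 37C. ONE-Glo luminescence was read; sodium butyrate at 4.5 mM final served as control.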
Rab9 promoter act – activators of Rab9 promoter; Huh7 Rab9 promoter-luciferase reporter, luminescence, 24 h; Potency, µM (doses to about 9.22 µM), for the others: top-dose activation, negative = inhibition, usual class: activators; 320,000 compounds, 2.8% hits; also: % of control where 0% means no effect; nearly all actives have a fitted effect of over 60% in size
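Promoter activation is measured as luciferase luminescence in Huh7 cells stably transfected with a Rab9 promoter–luciferase construct, following 24 h compound exposure at 37 °C and 10 min reagent incubation at ambient temperature.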
KinaseGlo FLuc – blocks Kinase-Glo luciferase, a counter-screen artifact; 200,000 compounds, 0.28% hits; AID 1379; Kinase-Glo luciferase, ATP luminescence, 8 min; Potency, µM (doses to about 38.3 µM), inactives show at the top dose activity change, negative = inhibition, actives largely listed as inhibitors; also: % is scaled to controls: 0 for no effect and ±100 for the full control effect; nearly all actives have a fitted effect of over 60% in size
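Compounds were added to a substrate mix at pH 7.2 (50 mM imidazole, 10 uM ATP, within the enzyme's linear range), followed by Kinase-Glo detection reagent; luminescence was measured after 8 minutes at ambient temperature.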
ELG1 genotoxic – induces genotoxicity in HEK293T cells with luciferase-tagged ELG1. HEK293T ELG1-luciferase reporter, luminescence, 16 h. 330,000 compounds, 1.3% hits. AID 504466. Potency, µM (doses to about 46 µM), for the others: at the highest dose activity change, positive = activation, usual class: activators; also: % of control where 0% means no effect; nearly all actives have a fitted effect of over 60% in size
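HEK293T cells expressing luciferase-tagged ELG1 were exposed to compound or DMSO vehicle for 16 hr at 37 °C and 5% CO2. Luciferase activity was then measured with ONE-Glo after 30 min at room temperature.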
FLuc modulator – counter-screen for miR-21 project: firefly luciferase inhibitors or activators; 360,000 compounds, 6.9% hits; Potency, µM (titrated, usually from 57.5 µM), for inactives: top-dose activity change, negative = inhibition, actives largely listed as inhibitors; purified FLuc, Km substrates, luminescence inhibition;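 also: plate controls were vehicle for no effect and reference inhibitor for full effect; nearly all actives have a fitted effect of over 55% in size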
Target sequence (P08659 whole entry, looked up): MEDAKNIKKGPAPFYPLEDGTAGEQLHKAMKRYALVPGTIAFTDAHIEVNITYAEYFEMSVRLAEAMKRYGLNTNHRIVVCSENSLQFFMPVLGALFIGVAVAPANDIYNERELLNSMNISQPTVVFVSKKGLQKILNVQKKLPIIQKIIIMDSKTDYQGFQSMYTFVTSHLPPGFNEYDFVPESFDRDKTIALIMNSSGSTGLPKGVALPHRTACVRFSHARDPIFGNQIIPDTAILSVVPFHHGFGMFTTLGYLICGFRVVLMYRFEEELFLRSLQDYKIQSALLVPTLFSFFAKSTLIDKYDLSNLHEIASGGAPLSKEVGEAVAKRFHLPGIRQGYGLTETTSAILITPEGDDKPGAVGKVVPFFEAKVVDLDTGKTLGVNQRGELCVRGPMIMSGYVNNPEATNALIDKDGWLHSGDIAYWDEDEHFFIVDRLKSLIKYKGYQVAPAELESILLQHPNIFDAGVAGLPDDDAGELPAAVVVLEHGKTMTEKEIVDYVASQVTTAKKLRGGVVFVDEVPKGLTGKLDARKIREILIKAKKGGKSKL
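Purified P. pyralis luciferase, 10 nM final, with Km-level 10 uM D-luciferin and 10 uM ATP in 50 mM Tris acetate pH 7.5, 10 mM Mg acetate, 0.01% Tween-20, 0.05% BSA; 6-point qHTS titration about 60 µM downward; luminescence read.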
NPC1 promoter act – activates the NPC1 promoter. Potency, µM (highest dose often 9.22 µM), inactives show at the top dose activation, actives largely listed as activators. Huh7 NPC1 promoter luciferase reporter, 24 h. AID 485313. 320,000 compounds, 2.4% hits; also: % of control where 0% means no effect; nearly all actives have a fitted effect of over 60% in size
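In 1536-well qHTS, Huh7 cells harboring an NPC1 promoter–luciferase construct received compound for 24 h; activation was quantified by luminescence following luciferase reagent addition.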
The depositor's hits bear a star; ? = inconclusive; . = no result given; [ ] = another dose, or the depositor's remark. Calls follow the shape of the dose curve; as a rule, active = well fitted curve in the direction sought with a large enough effect; inconclusive = small, poorly fitted or top-dose-only effect, or another doubt; inactive = no such curve, though single readings can be large; an effect the other way counts as inactive or inconclusive. Potency is read from the fitted curve at half-maximal effect.

SMILES | SMN2 splice enh | Rab9 promoter act | KinaseGlo FLuc | ELG1 genotoxic | FLuc modulator | NPC1 promoter act
CCOc1ccc(CCNC(=O)COC(=O)c2cccc(N(C)C)c2)cc1OCC | . | 1.58µM* | . | 1.83µM* | -12.8% | 3.98µM*
COC(=O)Nc1nc2ccc(Br)cc2s1 | 26.2% | 1.41µM* | -3.3% | ? | -10.3% | 27.7%
CCCC(=O)c1ccc(N2CCC(C)CC2)c(F)c1 | ? | 25.2% | -0.7% | ? | 9.53µM* | 2.3%
Cc1cc2nc(C3CCN(C(=S)NCC(C)C)CC3)[nH]c2cc1C | -3.1% | -0.9% | -7.9% | 3.3% | 16.9µM* | 0.2%
Cc1ccc2nc3ccc(N4CCN(C)CC4)nn3c(=O)c2c1 | . | 3.55µM* | -4.1% | ? | 6.01µM* | 1.58µM*
COc1ccc(/C=C2\SC(=Nc3ccccc3)NC2=O)cc1 | . | 4.4% | . | 7.4% | 7.57µM* | -4.9%
CO[C@@H]1c2cc(F)ccc2/C(=C\CCOC(=O)C/C=C/c2ccccc2)[C@H]1C | 3.3% | . | 2.2% | . | . | .
COc1ccc(-n2nc3cc(C)c(NC(C)=O)cc3n2)cc1 | 1.58µM* | 0.316µM* | -1.6% | ? | 0.601µM* | 0.316µM*
CCN(Cc1ccccc1)c1ccc(/C=C(\C#N)c2ccccn2)cc1 | . | 1.41µM* | . | ? | 7.57µM* | 3.55µM*
CC1Cc2ccccc2N1c1ncnc2nc[nH]c12 (stereo unspecified) | 28.6% | 13.3% | -3.2% | 1.6% | 21.3µM* | 21.8%
O=C(NC1CCCCC1)c1ccc2c(c1)OCCO2 | . | 3.16µM* | . | 20.6µM* | 13.5µM* | 1.41µM*
Cc1nc2cc(NC(=O)Nc3ccccc3Cl)ccc2n1C | . | 0.891µM* | ? | 0.92µM* | 0.379µM* | 0.0891µM*
COc1ccc(-c2csc(N3C(=O)C4C5c6ccccc6C(c6ccccc65)[C@@H]4C3=O)n2)cc1 (stereo partly specified) | -25.0% | 0.4% | 0.9% | 0.3% | 1.7% | 0.0%
CSC(=S)N/N=C/c1ccc(Br)cc1 | 10.0% | -1.4% | 1.5% | -2.1% | -17.4% | -3.6%
Cc1ccc(-c2nc(S(=O)(=O)c3ccc(C)cc3)c(SCC(=O)NC3CCCCC3)o2)cc1 | 1.9% | . | . | . | -2.2% | .
COc1cccc(C2CC(=O)Nc3cc4c(cc32)OCCO4)c1OC(C)C (stereo unspecified) | 8.3% | -0.5% | 4.1% | -0.7% | 6.5% | 2.2%
Cc1ccccc1Cn1nnc(-c2ccc(C(=O)O)cc2)n1 | 7.8% | 3.0% | 0.5% | 1.8% | ? | 0.7%
O=C(NNc1nc2cc3c(cc2s1)OCCO3)c1ccccc1 | 20µM* | ? | 0.4% | ? | 9.53µM* | ?
O=C(O)c1ccc(-n2c(/C=C\c3ccc(O)cc3)nc3ccccc3c2=O)cc1 | -8.7% | . | . | . | ? | .
Cc1ccc(C(=O)CC(c2cccs2)S(=O)(=O)c2ccc(C)cc2)cc1 (stereo unspecified) | 22.1% | ? | -4.8% | ? | 1.35µM* | 27.8%
CCC(=O)Nc1cccc(-c2ccc(N3CCC(C)CC3)nn2)c1 | . | 0.316µM* | . | 0.731µM* | 0.135µM* | 0.316µM*
O=C(O)c1cccc(N/N=C/c2cccnc2)c1 | 8.91µM* | 0.316µM* | -2.6% | 0.1% | 2.39µM* | ?
CC(=O)/C(=C\c1ccccc1)CC(=O)O | -8.5% | . | 1.1% | . | . | .
COc1cccc(NC(=O)c2cnn(-c3ccccc3)c2C)c1 | . | 12.6µM* | . | 1.83µM* | 1.51µM* | ?
O=S(=O)(c1ccc(Br)cc1)N1CCN(S(=O)(=O)c2ccc(Br)cc2)CC1 | -9.7%[9.22 µM] | . | -2.7%[7.66 µM] | . | . | .
SMILES | SMN2 splice enh | Rab9 promoter act | KinaseGlo FLuc | ELG1 genotoxic | FLuc modulator | NPC1 promoter act
COc1ccc(-c2nn(-c3ccccc3)cc2/C=N/NC(=O)c2cccc(S(=O)(=O)Nc3ccccc3OC)c2)cc1 | ? | 15.6% | -0.9% | 1.7% | -1.9% | 14.0%
CCn1cc(C(=O)N2CCN(c3cccc(Cl)c3)CC2)c(=O)c2cc(S(=O)(=O)N3CCOCC3)ccc21 | 3.1% | . | . | . | -8.9% | .
Cc1ccc(-c2onc3ccc(Br)cc23)cc1 | . | 2.5% | . | -0.6% | ? | 4.1%
CCNc1nc(N)c(C(=O)c2ccc(Cl)s2)s1 | 20µM* | 3.55µM* | -3.4% | ? | 9.53µM* | ?
CCc1cccc(C)c1NC(=O)COC(=O)Cn1c(C)csc1=O | . | 0.7% | . | 1.7% | 1.8% | 8.2%
CCOC(=O)c1ccc(-c2nnc(-c3ccc(Cl)cc3Cl)o2)cc1 | 3.55µM* | 0.501µM* | 3.4% | 16.3% | 3.1% | 0.631µM*
CCN(CC)S(=O)(=O)c1ccc2c(c1)c(=O)c(C(=O)NCCCN(C)c1ccccc1)cn2C | 11.2µM* | -5.0% | 0.2% | -14.4% | 3.4% | -1.2%
CCOC(=O)CSc1nnc(-c2ccccc2)o1 | -7.4% | -0.5% | 0.1% | 1.9% | ? | -2.2%
O=C(Nc1cccc(NC(=O)c2ccc3c(c2)OCO3)c1)c1ccccc1 | 10.6% | 0.6% | -13.8% | -1.8% | ? | 7.0%
Cc1nn(-c2ccc(N3CCCCC3)nn2)c(C)c1CCC(=O)Nc1ccc(F)c(F)c1 | . | 2.51µM* | . | 0.6% | 5.36µM* | 2.51µM*
Cc1ccsc1/C=N/NC(=O)c1nnn(-c2nonc2N)c1-c1ccc2c(c1)OCO2 | . | -4.1% | . | -7.4% | -14.9% | -2.6%
Fc1ccc(-n2nnc(-c3cccnc3Cl)n2)cc1 | . | 0.355µM* | . | 5.8µM* | 2.39µM* | 1.58µM*
Cc1cc(C(=O)CSc2nnc(Cc3ccccc3)o2)c(C)n1Cc1ccc2c(c1)OCO2 | -48.9% | -5.8% | -1.4% | -6.1% | -22.3% | -5.8%
Cc1nnc2ccc(-c3ccc(NS(=O)(=O)c4ccc(F)cc4F)cc3)nn12 | . | -3.6% | . | 20.6µM* | 0.5% | -3.6%
O=C(Nc1nccs1)c1ccc(-c2ccccc2Cl)o1 | 11.2µM* | 2.51µM* | -13.8% | 4.11µM* | 2.39µM* | 2.51µM*
COc1ccc(-c2csc(-c3nc(-c4ccc(Br)s4)cs3)n2)cc1F | -1.7% | . | . | . | -4.8% | .
COc1ccc(-c2nc(C#N)c(NCc3ccco3)o2)cc1 | 20µM* | ? | 3.2% | ? | 13.5µM* | ?
Cc1cc2c(cc1S(=O)(=O)NCc1ccc(F)cc1)OCCN2C | . | . | . | . | -13.4% | .
CN(C)S(=O)(=O)c1cccc(NC(=O)c2ccc(N3CCCC3=O)cc2)c1 | . | . | . | 0.2% | . | .
COc1ccccc1C(=O)Nc1ccc2c(c1)OCO2 | 17.9% | 2.51µM* | -28.9% | 14.6µM* | 13.5µM* | ?
Cc1cc2nc(-c3ccc(SCc4ccccn4)nc3)[nH]c2cc1C | -19.3% | 2.51µM* | -10.8% | -8.5% | 5.36µM* | ?
Cc1cccc(Nc2nc(-c3ccc(F)c(C)c3)cs2)n1 | . | 3.98µM* | . | 11.2% | 6.01µM* | 3.16µM*
COc1cccc(-c2cc(C(=O)NC3CCCC3)no2)c1 | 11.2µM* | 0.631µM* | 2.6% | 1.84µM* | 4.26µM* | 1.41µM*
COc1ccccc1Oc1ccc(N/C=C/C(=O)c2ccco2)cc1 | 11.2µM* | 1.41µM* | ? | ? | 5.36µM* | 3.16µM*
Cc1ccc(C(=O)Nc2nc(-c3cc(Cl)sc3Cl)cs2)cc1 | -69.0% | -10.8% | -2.9% | 6.3% | 9.53µM* | -1.3%
